The full list was thinned out, with hits kept by preference.
RBX1-CUL1 inh: human ROC1-CUL1 E3 ligase inhibition; P62877+Q13616; in vitro K48 di-Ub FRET, acceptor:donor ratio, 45 min; inhibition, % at 10 µM; 140,000 compounds, 0.6% hits; AID 1347404; in the data active means inhibition above about 25%
* hit, by the source's call.

SMILES	RBX1-CUL1 inh
CCCC(=O)NC(=S)Nc1ccc2ccccc2c1	-4.2
CC(C)C(C(=O)OCC(=O)c1cccc([N+](=O)[O-])c1)N1C(=O)C2C3CC(C(Br)C3Br)C2C1=O (stereo unspecified)	4.9
Cc1ccc(/C=C2/C(=O)NN(c3cccc(C(F)(F)F)c3)C2=O)o1	8.6
CCCCN1C(=O)C(=Cc2ccc(OCC)c(OC)c2)C(=O)N(CCCC)C1=S	1.1
O=C(c1ccco1)N(C1CC1)C(Cc1ccccc1)C1CCN(Cc2cc(F)ccc2F)CC1 (stereo unspecified)	-0.4
Cc1ccc(N2C(=O)/C(=C/c3cccn3-c3cccc(C(=O)O)c3)C(=O)NC2=S)c(C)c1	97.5*
O=C1NN(c2ccc(Cl)c(Cl)c2)C(=O)/C1=C\c1ccc(-c2ccc(Br)cc2C(=O)O)o1	71.4*
O=C(Nc1ccc(Oc2cc([N+](=O)[O-])cc([N+](=O)[O-])c2)cc1)c1nc2nc(-c3cccs3)cc(C(F)(F)F)n2n1	-10.2
CCCN1C(=O)/C(=C\c2cccn2-c2cccc(C(F)(F)F)c2)C(=O)N(c2ccccc2)C1=S	5.1
O=C(Nc1cc(Cl)ncn1)NC1(C(F)(F)F)Oc2ccccc2O1	0.6
Cc1cccc(N2C(=O)/C(=C/c3cccn3-c3cccc(C(F)(F)F)c3)C(=O)NC2=S)c1C	53.4*
COc1cc(NC(=O)CSc2nc(-c3ccc(C)cc3)nc3c2Cc2ccccc2O3)cc(OC)c1	5.0
N#C/C(=C\c1ccc([N+](=O)[O-])o1)c1nc(-c2ccc(F)cc2)cs1	-14.1
CCOc1cc(CNc2ccc(O)cc2)cc(Br)c1OCc1cccs1	74.6*
CCOC(=O)NC1(C(Cl)(Cl)Cl)Oc2ccc(Cl)cc2O1 (stereo unspecified)	1.7
Cc1[nH]n(-c2ccccc2)c(=O)c1C(c1ccc(-c2ccc(Br)cc2)o1)c1c(C)[nH]n(-c2ccccc2)c1=O	-9.3
CCC1=C(C#N)C(=S)N=C2CCCC21 (stereo unspecified)	-2.4
CC1CCN(S(=O)(=O)c2cc(C(=O)NC3CCCC3)ccc2F)CC1	-1.6
CC1=NN(c2nc(-c3ccc(Br)cc3)cs2)C(=O)C1N=Nc1ccc(Oc2ccccc2)cc1 (stereo unspecified)	0.9
O=C(O)CCNc1nc(-c2ccccc2)nc2ccccc12	3.0
Cc1sc(C2C3=C(CC(C)(C)CC3=O)OC(=N)C2C#N)cc1CSc1ccc(Cl)cc1 (stereo unspecified)	1.4
O=C(N/N=C/c1ccc(F)cc1)c1cc2ccccc2cc1O	0.2
COc1cccc(CC(C2CCN(C(=O)COc3ccccc3)CC2)N(C)Cc2ccccn2)c1 (stereo unspecified)	12.4
COc1ccc(-c2cc(-c3ccccc3)nc(SCc3ccccc3[N+](=O)[O-])c2C#N)cc1	-0.1
CC(C)(C)OC(=O)N1CC=C2C(C#N)C(=N)C(C#N)(C#N)[C@H](c3cccnc3)[C@H]2C1 (stereo partly specified)	-4.1
SMILES	RBX1-CUL1 inh
O=C1C=CC2(C=C1)OC(=O)c1ccccc1O2	29.5*
Cc1ccccc1NS(=O)(=O)c1ccc(NC(=O)c2ccc(COc3ccc4c(c3)CCC4)cc2)cc1	-11.3
CC(C)(C)OC1CC(O)CC2C(=O)c3c(O)ccc(O)c3C(=O)C12 (stereo unspecified)	14.5
Cc1ccc(N=C2S/C(=C\c3ccc(O)cc3)C(=O)N2c2ccc(C)cc2)cc1	-8.6
CC(C)OC(=O)c1ccc(Cn2nnc3sc4c(c3c2=O)CCCC4)cc1	44.1*
Nc1c(C(=O)Nc2ccc(Cl)c(C(F)(F)F)c2)sc2nc(-c3cccs3)ccc12	7.6
CC1=NN(c2ccc(C)cc2)C(O)C1 (stereo unspecified)	75.0*
CSc1nc(SC)c([N+](=O)[O-])c(SC)n1	-3.8
COc1cc(CC2=NC(=O)N(Cc3ccc(C)cc3)C2=O)ccc1OCc1cccc(C(=O)O)c1	17.5
CC1=NN(c2nc(-c3ccc(Br)cc3)cs2)C(=O)C1N=Nc1nccs1 (stereo unspecified)	77.5*
Cc1nc2ccccc2nc1-c1n[nH]c(=S)o1	10.8
Cc1ccc2c(c1)nnn2S(=O)(=O)c1ccc([N+](=O)[O-])cc1	-5.3

Screens (PubChem BioAssay)
